Test results reported in PubChem BioAssay (NCATS).
“And” between values parts separate entries of the source, which are not always exact repeats. Identical values can stand only once. Inconclusive results are not listed. Some compounds were tested as several samples or in several runs, with calls that do not always agree. The source made the active and inactive calls. Calls come from the whole dose curve; as a rule, active = well fitted curve in the direction sought with a large enough effect; inconclusive = small, poorly fitted or top-dose-only effect, or another doubt; inactive = no such curve, though single readings can be large or run the other way.

Test: qHTS Assay for Identifying Gametocytocidal Compounds (AID 743244); note: potency is the fitted concentration of half-maximal effect;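 for max response: % is set by controls: 0 for no effect and ±100 for the full control effect; actives lower the fluorescent signal which means gametocytes are killed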
Conditions: P. falciparum 3D7 stage III-V gametocytes, alamarBlue, 72 h; max response: stronger effect = lower value
Summary of the method: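 In this qHTS viability screen, late-stage 3D7 gametocytes are incubated with compound for 72 h, then with alamarBlue for 24 h; reduced resorufin fluorescence marks killing.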

Question: With `O=C1OC2(c3ccc(O)cc3Oc3cc(O)ccc32)c2ccccc21` as the molecule, how does the max response read?
Answer: -13.2% (inactive) and 24.2% (inactive)

Question: Which max response does the source give for `C#C[C@]1(O)CC[C@H]2[C@@H]3CCc4cc(OC5CCCC5)ccc4[C@H]3CC[C@@]21C` here?
Answer: 6.16% (inactive)

Question: Which max response does the source give for `CCOC(=O)COc1ccc2c(C)c(CCN(CC)CC)c(=O)oc2c1Cl` here?
Answer: -0.591% (inactive)

Question: With `Oc1ccc(Cl)c2cccnc12` as the molecule, how does the Potency read?
Answer: 7.94 µM (active)

Question: With `CCCCCCC[N+](CC)(CC)CCCCc1ccc(Cl)cc1` as the molecule, how does the Potency read?
Answer: 3.55 µM (active)

Question: Which max response does the source give for `CCCCN1CCCC1C(=O)Nc1c(C)cc(C)cc1C` (stereo unspecified) here?
Answer: -5.69% (inactive)

Question: For `CN1CCN(CCCN2c3ccccc3Sc3ccc(S(=O)(=O)N(C)C)cc32)CC1`, which Potency is on record?
Answer: 5.64 µM (active)

Question: With `NCCc1ccn[nH]1` as the molecule, how does the max response read?
Answer: 5.14% (inactive)

Question: Which max response does the source give for `Oc1cc(O)c2c(c1)O[C@H](c1ccc(O)c(O)c1)[C@H](O)C2` here?
Answer: 2.48% (inactive)

Question: Which Potency does the source give for `COc1cccc(CCc2ccccc2OCC(CN(C)C)OC(=O)CCC(=O)O)c1` (stereo unspecified) here?
Answer: 3.72 µM (active)

Question: For `C#C[C@]1(OC(C)=O)CC[C@H]2[C@@H]3CCC4=C[C@@H](OC(C)=O)CC[C@@H]4[C@H]3CC[C@@]21C`, which max response is on record?
Answer: -2.21% (inactive) and -10.1% (inactive)

Question: Which max response does the source give for `NC(=O)CC[C@@H]1NC(=O)[C@H](Cc2ccccc2)NC(=O)[C@H](Cc2ccc(O)cc2)NC(=O)CCSSC[C@@H](C(=O)N2CCC[C@H]2C(=O)N[C@@H](CCCN=C(N)N)C(=O)NCC(N)=O)NC(=O)[C@H](CC(N)=O)NC1=O` here?
Answer: 1.03% (inactive) and -0.48% (inactive)

Question: Which max response does the source give for `CCN(CCCCOC(=O)c1ccc(OC)c(OC)c1)C(C)Cc1ccc(OC)cc1` (stereo unspecified) here?
Answer: 14.8% (inactive)

Question: With `Cc1cccn2c(=O)c(-c3nnn[nH]3)cnc12` as the molecule, how does the max response read?
Answer: -1.77% (inactive)

Question: With `COc1ccc(C2C(=O)c3ccccc3C2=O)cc1` as the molecule, how does the max response read?
Answer: 5.04% (inactive)

Question: With `Nc1nc2ncc(CNc3ccc(C(=O)N[C@@H](CCC(=O)O)C(=O)O)cc3)nc2c(=O)[nH]1` as the molecule, how does the max response read?
Answer: 17.9% (inactive)

Question: For `CN1[C@@H]2CC[C@H]1CC(OC(=O)c1c[nH]c3ccccc13)C2` (stereo partly specified), which max response is on record?
Answer: 7.82% (inactive)

Question: For `Nc1ccn([C@@H]2O[C@H](CO)[C@@H](O)C2(F)F)c(=O)n1`, which max response is on record?
Answer: 15.6% (inactive) and -5% (inactive)

Question: With `O=c1[nH]c(=O)n([C@H]2CCCO2)cc1F` as the molecule, how does the max response read?
Answer: -0.456% (inactive)

Question: For `Cc1ccc(C(=O)C(C)CN2CCCCC2)cc1` (stereo unspecified), which Potency is on record?
Answer: 22.4 µM (active)

Question: And the max response?
Answer: -1.77% (inactive)

Question: With `O=S1(=O)c2cccc3cccc(c23)N1CCCN1CCN(c2ccc(F)cc2)CC1` as the molecule, how does the max response read?
Answer: 13.8% (inactive)

Question: For `COc1c(C)c2c(c(O)c1C/C=C(\C)CCC(=O)O)C(=O)OC2`, which max response is on record?
Answer: 31.6% (inactive)

Question: Which max response does the source give for `CCCC(=O)Nc1ccc(OCC(O)CNC(C)C)c(C(C)=O)c1` (stereo unspecified) here?
Answer: 19.2% (inactive)

Question: With `CCCCC1=NC2(CCCC2)C(=O)N1Cc1ccc(-c2ccccc2-c2nn[nH]n2)cc1` as the molecule, how does the max response read?
Answer: 1.29% (inactive)

Question: With `CO/N=C1\CN(c2nc3c(cc2F)c(=O)c(C(=O)O)cn3C2CC2)CC1CN` (stereo unspecified) as the molecule, how does the max response read?
Answer: -1.09% (inactive)

Question: Which Potency does the source give for `CC1(C)O[C@@H]2C[C@H]3[C@@H]4CCC5=CC(=O)CC[C@]5(C)[C@@]4(F)[C@@H](O)C[C@]3(C)[C@]2(C(=O)CCl)O1` here?
Answer: 8.91 µM (active)

Question: With `CC[N+](CC)(CCNC(=O)C(=O)NCC[N+](CC)(CC)Cc1ccccc1Cl)Cc1ccccc1Cl` as the molecule, how does the max response read?
Answer: 15.6% (inactive)

Question: With `C=C1C[C@H]2[C@@H]3C=C(C)C4=CC(=O)CC[C@]4(C)[C@H]3CC[C@]2(C)[C@@]1(OC(C)=O)C(C)=O` as the molecule, how does the max response read?
Answer: 18% (inactive)

Question: For `CCCCC(=O)O[C@]1(C(=O)CO)CC[C@H]2[C@@H]3CCC4=CC(=O)CC[C@]4(C)[C@H]3[C@@H](O)C[C@@]21C`, which max response is on record?
Answer: 5.31% (inactive)

Question: For `O=C1c2ccccc2C(=O)C1c1ccccc1`, which max response is on record?
Answer: 1.91% (inactive)

Question: For `COc1cc(N)c(Cl)cc1C(=O)NC1CCN(CCCOc2ccc(F)cc2)CC1OC` (stereo unspecified), which max response is on record?
Answer: -0.854% (inactive)

Question: Which max response does the source give for `CC(=O)Oc1ccc(C(=C2CCCCC2)c2ccc(OC(C)=O)cc2)cc1` here?
Answer: 9.87% (inactive)

Question: With `CN(C(=O)CN(CCO)CC(=O)N(C)C(C)(C)Cc1ccccc1)C(C)(C)Cc1ccccc1` as the molecule, how does the max response read?
Answer: -1.55% (inactive)

Question: With `OC(CCN1CCCCC1)(c1ccccc1)c1ccccc1` as the molecule, how does the max response read?
Answer: 13.3% (inactive)

Question: With `CCCCCCCCCCCCCCCCOP(=O)([O-])OCC[N+](C)(C)C` as the molecule, how does the max response read?
Answer: -10.8% (inactive)

Question: Which max response does the source give for `CC1(C)OC[C@@H](COC(=O)CCc2ccc(OC[C@@H](O)CNCCNC(=O)N3CCOCC3)cc2)O1` here?
Answer: -9.37% (inactive) and -4.75% (inactive)

Question: For `C[n+]1c2cc(N)ccc2cc2ccc(N)cc21` (tested in a mixture with another compound), which Potency is on record?
Answer: 7.94 µM (active)

Test: qHTS profiling for inhibitors of Plasmodium falciparum (3D7) proliferation (AID 743322);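 note: infected erythrocytes exposed to compound for 72 h before lysis; 100% = DMSO vehicle wells and 0% = 0.29 µM artemisinin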
Conditions: P. falciparum 3D7 proliferation; at 28.7 µM (top of the series) unless noted
Summary of the method: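 Parasite DNA was quantified by SYBR Green I fluorescence (ex 485, em 535 nm) after overnight lysis in saponin/Triton buffer at room temperature. Cultures at 0.3% parasitemia and 2.5% hematocrit were first exposed to compound for 72 h at 37 C; signals were normalised to artemisinin (0.29 uM) and vehicle wells.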

Question: With `CN1CCN(CCCN2c3ccccc3Sc3ccc(S(=O)(=O)N(C)C)cc32)CC1` as the molecule, how does the remaining parasite growth % (stronger effect = lower value) read?
Answer: 1.46% [at 9.63 µM]

Question: With `COc1cccc(CCc2ccccc2OCC(CN(C)C)OC(=O)CCC(=O)O)c1` (stereo unspecified) as the molecule, how does the remaining parasite growth % (stronger effect = lower value) read?
Answer: 1.08%

Question: For `Nc1ccn([C@@H]2O[C@H](CO)[C@@H](O)C2(F)F)c(=O)n1`, which remaining parasite growth % (stronger effect = lower value) is on record?
Answer: -1.17% [at 57.5 µM]
